INS-1E GSIS act = primary screen for activators of insulin secretion dependent on glucose, INS-1E cells, GLuc reporter luminescence; 370,000 tested, 0.61% active; INS-1E GLuc reporter insulin secretion, 2-3 h; activation, % at 16.6 µM;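 active = lowest replicate activation of at least 40%, so every replicate reaches that level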
RAD52 inh = RAD52 (human) annealing inhibition | P43351 | recombinant RAD52 DNA annealing, FRET fluorescence | inhibition, % at 18.7 µM | 360,000 tested, 0.46% active | AID 651710;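 active = every replicate showing at least 50% inhibition; inconclusive = mean inhibition at least 50% but not in every replicate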
MLL AF4-AF9 inh = blocks AF4 peptide binding to human AF9 | P42568 | AlphaScreen, biotin-AF4 peptide binding to FLAG-AF9 | inhibition, % at 10 µM | 350,000 tested, 0.47% active;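 active = every replicate reaching a set inhibition limit, whatever the replicate mean, cut at about 25% in these data; inconclusive = mean inhibition reaches that limit but some replicates miss it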
Target sequence (P42568 whole entry, looked up): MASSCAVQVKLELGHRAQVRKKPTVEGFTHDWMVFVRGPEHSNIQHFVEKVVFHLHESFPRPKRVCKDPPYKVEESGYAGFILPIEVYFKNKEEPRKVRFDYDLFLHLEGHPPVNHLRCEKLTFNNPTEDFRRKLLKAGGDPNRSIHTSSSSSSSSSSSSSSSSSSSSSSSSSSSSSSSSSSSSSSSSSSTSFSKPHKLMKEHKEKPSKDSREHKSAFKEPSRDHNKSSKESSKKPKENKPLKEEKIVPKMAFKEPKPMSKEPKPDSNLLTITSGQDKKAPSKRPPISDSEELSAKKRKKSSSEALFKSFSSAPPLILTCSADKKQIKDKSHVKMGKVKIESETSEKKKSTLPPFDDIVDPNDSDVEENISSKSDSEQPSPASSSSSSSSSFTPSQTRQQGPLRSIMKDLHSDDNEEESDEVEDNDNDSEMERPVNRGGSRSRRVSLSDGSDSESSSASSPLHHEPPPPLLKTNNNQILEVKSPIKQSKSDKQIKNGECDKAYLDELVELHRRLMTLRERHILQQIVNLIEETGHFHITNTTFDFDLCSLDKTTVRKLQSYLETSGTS
dFosB activator = activators of mouse delta FosB homodimer. P13346. purified delta FosB, TAMRA-CDK5 oligo fluorescence polarization; percent of positive-control signal above neutral wells. activation, % at 25 µM. 340,000 tested, 0.99% active. AID 493131;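 active = mean activation above about 17%, with every replicate also reaching it, limit read from the data, passing the limit was not always enough; inconclusive = only one of the two conditions met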
RAD54 inh = blocks human RAD54 Holliday junction branch migration. 360,000 tested, 0.14% active. AID 602329. inhibition, % at 10.4 µM. Q92698. FAM/BHQ fluorescence;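 active = mean normalized replicate activity at least 40 and at least half of replicates scoring 40 or more; inconclusive = only one of the two criteria met; inactive = mean below 40 and under half of replicates reaching 40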;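 also: inhibitors cause a drop in the FAM fluorescence signal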
DENV2 CPE = DENV2-induced cell death inhibition | DENV2-infected cells, cytopathic effect rescue, plate reader | CPE inhibition, % at 9.99 µM | 350,000 tested, 1.7% active; in the data active = CPE inhibition above about 20%, passing the limit was not always enough; inconclusive = no clear call, values can overlap the other calls; tested in BHK-21 cells
RAD52 DNA ctr = binds DNA, flagging false RAD52 inhibitor hits; Salmon sperm DNA/acridine orange FP displacement, DNA binding; 1,000 tested, 8% active; AC50, µM; shares compounds with RAD52 inh;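 active = fitted half-maximal concentration for signal loss at or below twice the highest dose tested, in every separate run, actives reach about 64 µM in these data; inconclusive = runs disagree, or flat partial signal loss, or poor fit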
Of the large screens only hits and unclear results are named; the others gave an inactive call (follow-up assays come after a bar, where shown); ! = not active in a repeat. This is a sample that favours compounds with a hit; in the whole collection about 3.1% have one here.

O=C(Nc1ccc(-c2nc3ccccc3o2)cc1)c1ccc(N2CCOCC2)c([N+](=O)[O-])c1	none (no result: RAD54 inh)
CCCC#Cc1cnc2c(c1)C(=O)N([C@H](C)CO)C[C@@H](C)[C@@H](CN(C)Cc1ccncc1)O2	none (no result: dFosB activator)
c1cncc(CSc2ccc(-c3cccnc3)nn2)c1	none (no result: DENV2 CPE)
O=C(NCC1CCCO1)c1nnc(Cc2ccc(F)cc2)o1 (stereo not drawn)	RAD52 inh 53 | RAD52 DNA ctr inactive
CC(C)NC(=O)N(C)C[C@H]1Oc2ccc(NC(=O)CCN3CCOCC3)cc2CC(=O)N([C@H](C)CO)C[C@@H]1C	none (no result: dFosB activator)
COc1cc2c(cc1OC)CN1CCc3cc(OC)c(OC)cc3C1C2 (stereo not drawn)	RAD52 inh 73.8, RAD54 inh 84.5 (no result: dFosB activator) | RAD52 DNA ctr inactive
CCN1CCN(Cc2c(C(=O)N/N=C(\C)c3ccc(Cl)cc3)nnn2-c2nonc2N)CC1	RAD52 inh 94 | RAD52 DNA ctr inactive
COc1ccc2c(c1OC)c(=O)n1c3ccc(OC(C)C(=O)NCCN4CCOCC4)cc3c3ccnc2c31 (stereo not drawn)	RAD52 inh 66.2, RAD54 inh 97.3 | RAD52 DNA ctr inconclusive
Cc1ccc2[nH]c(-c3cccc(F)c3)cc(=O)c2c1	none (no result: INS-1E GSIS act, DENV2 CPE)
COc1ccc(/C(C)=N/NC(=O)c2ccncc2)cc1	none
O=C(NN=Cc1ccc2c(c1)OCO2)c1ccccc1	DENV2 CPE inconclusive (no result: INS-1E GSIS act)
NC(N)=Nc1nc(-c2ccccc2)c2ccccc2n1	RAD52 inh 63.5, RAD54 inh 51.5 | RAD52 DNA ctr inactive
C[C@@H]1CCCCO[C@@H](CN(C)Cc2ccncc2)[C@@H](C)CN([C@@H](C)CO)C(=O)c2cc(NS(=O)(=O)c3ccccc3)ccc2O1	none (no result: dFosB activator)
Oc1ccc(C2CNCCc3c2cc(O)c(O)c3Cl)cc1 (stereo not drawn)	RAD52 inh 51.8! | RAD52 DNA ctr inactive
CC(C)CC#Cc1cnc2c(c1)C(=O)N([C@H](C)CO)C[C@H](C)[C@H](CN(C)C(=O)C1CCOCC1)O2	none (no result: dFosB activator)
COc1ccccc1N(Cc1ccccc1)S(=O)(=O)c1cccc(C(=O)NC2CC(C)(C)NC(C)(C)C2)c1	RAD52 inh 57.5 (no result: RAD54 inh) | RAD52 DNA ctr inactive
COc1ccc(OC)c(C(=O)c2ccc(C(=O)c3cc(OC)ccc3OC)cc2)c1	none
Cc1ccc(S(=O)(=O)CCC(=O)c2ccc(F)cc2)cc1	none
CCN(CC)CC(O)Cn1c(C)c(-c2ccccc2)c2cc([N+](=O)[O-])ccc21 (stereo not drawn)	RAD52 inh 64.2, MLL AF4-AF9 inh 37.2 | RAD52 DNA ctr inactive
Cc1ccc(-c2csc(NC(=O)CSc3nc4ccccc4c(=O)n3CCCN(C)C)n2)cc1	RAD52 inh 91.2, MLL AF4-AF9 inh 35.6 (no result: RAD54 inh, DENV2 CPE) | RAD52 DNA ctr inactive
CCN1CCN(Cc2ccc(NC(=O)c3ccc(C)c(NC(=O)c4nccnc4N)c3)cc2C(F)(F)F)CC1	RAD52 inh 67, DENV2 CPE inconclusive | RAD52 DNA ctr inactive
CCN(CC)CCNc1ncnc2c1sc1nc(N3CCCC3)c3c(c12)CC(C)(C)OC3	RAD52 inh 78.8, dFosB activator 23.4 (no result: RAD54 inh) | RAD52 DNA ctr inactive
Cn1c(C(=O)NCCCN2CCCCCC2)cc2c(=O)n(C)c3ccccc3c21	RAD52 inh 52.5 | RAD52 DNA ctr inactive
C[C@@H]1CN([C@H](C)CO)C(=O)c2cccc(NS(=O)(=O)c3cccs3)c2O[C@H]1CN(C)C(=O)Nc1ccc(F)cc1	none (no result: dFosB activator)
CCCCc1nc2sc3c(SCCN(C)C)ncnc3c2c2c1CCC2	RAD52 inh 60 (no result: RAD54 inh) | RAD52 DNA ctr inactive
C[C@@H]1CN([C@@H](C)CO)C(=O)c2cccc(N(C)C)c2O[C@@H]1CN(C)Cc1ccc(Oc2ccccc2)cc1	none (no result: dFosB activator)
COc1ccc2nc(NC3=NC(c4ccccc4)CC(=O)N3)nc(C)c2c1 (stereo not drawn)	RAD52 inh 71.9 (no result: RAD54 inh) | RAD52 DNA ctr inactive
Cc1nnc(C)c2c(C)n(-c3ccccc3)c(C)c12	none
C[C@H](c1ccccc1)N1C[C@@H](COCc2ccccc2)Oc2cc(N3CC[C@H](N(C)C)C3)ccc2S1(=O)=O	RAD52 inh 51 (no result: dFosB activator, RAD54 inh) | RAD52 DNA ctr inactive
COc1ccccc1NC(=O)N1C[C@@H]2N[C@H](C1)C2c1ccc(-c2cccc(C(=O)N(C)C)c2)cc1 (stereo partly drawn)	none (no result: dFosB activator, RAD54 inh)
CC(C)NC(=O)N(C)C[C@@H]1Oc2c(NC(=O)C3CC3)cccc2C(=O)N([C@@H](C)CO)C[C@H]1C	none (no result: dFosB activator)
COCC(=O)N1C[C@H]2[C@@H](c3ccccc31)[C@H](CO)N2C(=O)c1ccccc1F	none (no result: dFosB activator)
CO[C@H]1CN(C)C(=O)c2ccc(NC(=O)C3CCCCC3)cc2OC[C@@H](C)N(C(=O)c2ccccc2)C[C@H]1C	none (no result: dFosB activator)
O=C(C[C@H]1C=C[C@H](NC(=O)Nc2ccc3c(c2)OCO3)[C@H](CO)O1)NCc1ccccc1	none (no result: dFosB activator)
CCCCCc1cc(=O)oc2c(C(CCN3CCCC3)c3cc(OC)c(OC)c(OC)c3)c(OC)cc(OC)c12 (stereo not drawn)	RAD52 inh 59 (no result: INS-1E GSIS act) | RAD52 DNA ctr inactive
CN(C)C=Nc1ccc2nc3c(cc2c1)[nH]c1ccccc13	RAD52 inh 96 (no result: RAD54 inh) | RAD52 DNA ctr 23µM
CCN1CCN(Cc2ccc(NC(=O)c3cc(NC(=O)c4cncc(-c5ccc(C#N)cc5)c4)cc(OC)c3)cc2C(F)(F)F)CC1	RAD52 inh 87 | RAD52 DNA ctr inactive
O=C([C@H]1[C@H](CO)[C@H]2Cn3c(ccc(-c4ccccc4)c3=O)[C@H]2N1Cc1cocn1)N1CCCCC1	none (no result: dFosB activator)
CCOc1cccc2sc(N(CCCN(C)C)C(=O)c3ccc(S(=O)(=O)N(CC)Cc4ccccc4)cc3)nc12	RAD52 inh 65 | RAD52 DNA ctr inactive
COc1ccc(/C=N/Nc2cc(N3CCCC3)nc(N3CCCC3)n2)cc1	RAD52 inh 73, dFosB activator 23 | RAD52 DNA ctr inactive
O=C(Nc1ccccc1)N1C[C@H]2[C@@H](c3ccccc31)[C@H](CO)N2C(=O)Cc1ccccn1	none (no result: dFosB activator)
CCC(=O)c1ccc2c(c1)N(CCCN(C)C)c1ccccc1S2	RAD52 inh 69.7, DENV2 CPE inconclusive (no result: INS-1E GSIS act) | RAD52 DNA ctr inactive
COc1ccc2nc(C)cc(Nc3ccc(N4CCN(C)CC4)cc3)c2c1	RAD52 inh 99.8, dFosB activator 76.6, RAD54 inh 97.6 | RAD52 DNA ctr 42.3µM
Cc1ccc(S(=O)(=O)N(C)C)cc1NC(=O)CSc1ncc(C(F)(F)F)cc1Cl	none (no result: RAD54 inh)

Screens as filed in PubChem BioAssay.
